Laboratory results: PubChem BioAssay (NCATS)
Records with an inconclusive call do not appear. Calls of active or inactive are those of the source. The call rests on the fitted dose curve; in most records, active means well fitted curve in the direction sought with a large enough effect; inconclusive means small, poorly fitted or top-dose-only effect, or another doubt; inactive means no such curve, though single readings can be large; an effect the other way counts as inactive or inconclusive.

Tests used:
[1] = Quantitative High-Throughput drug screen in 47 multiple myeloma cell lines against the NCATS MIPE library collection: KMS21BM_JCRB cell viability assay (AID 1918974); details: ATP luminescence, 48 h; viability: at 45.8 µM unless noted
Method in brief: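 Relative luminescence from CellTiter-Glo served as the viability signal, referenced to DMSO-treated (100%) and cell-free medium (0%) controls. Treatment lasted 48 hours at 37C with 500 cells per well.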

[2] = Quantitative High-Throughput drug screen in 47 multiple myeloma cell lines against the NCATS MIPE library collection: OCIMY1_PLB cell viability assay (AID 1918979); further: nearly all actives have a fitted effect of over 35% in size; on viability: series mostly up to about 46 µM
Method in brief: (§1)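 qHTS format: cells plated (500/well), pin-dosed with MIPE 4.0 compounds, kept 48 h at 37 °C. Readout was CellTiter-Glo luminescence, median RLU.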

[3] = Quantitative High-Throughput drug screen in 47 multiple myeloma cell lines against the NCATS MIPE library collection: MM1S_ATCC cell viability assay (AID 1918980); further: nearly all actives have a fitted effect of over 45% in size
Method in brief: as §1

[4] = Quantitative High-Throughput drug screen in 47 multiple myeloma cell lines against the NCATS MIPE library collection: MM1R_ATCC cell viability assay (AID 1918981); further: nearly all actives have a fitted effect of over 35% in size
Method in brief: as §1

[5] = Quantitative High-Throughput drug screen in 47 multiple myeloma cell lines against the NCATS MIPE library collection: OCIMY7_PLB cell viability assay (AID 1918987); further: nearly all actives have a fitted effect of over 65% in size
Method in brief: as §1

[6] = Quantitative High-Throughput drug screen in 47 multiple myeloma cell lines against the NCATS MIPE library collection: OCIMY5_PLB cell viability assay (AID 1918988); further: nearly all actives have a fitted effect of over 65% in size
Method in brief: as §1

[7] = Quantitative High-Throughput drug screen in 47 multiple myeloma cell lines against the NCATS MIPE library collection: OPM1_PLB cell viability assay (AID 1918989); further: nearly all actives have a fitted effect of over 40% in size
Method in brief: as §1

[8] = Quantitative High-Throughput drug screen in 47 multiple myeloma cell lines against the NCATS MIPE library collection: U266_ATCC cell viability assay (AID 1919864); further: nearly all actives have a fitted effect of over 35% in size
Method in brief: as §1

[9] = Quantitative High-Throughput drug screen in 47 multiple myeloma cell lines against the NCATS MIPE library collection: XG6_PLB cell viability assay (AID 1919865); further: nearly all actives have a fitted effect of over 40% in size
Method in brief: as §1

[10] = Quantitative High-Throughput drug screen in 47 multiple myeloma cell lines against the NCATS MIPE library collection: XG1_PLB cell viability assay (AID 1919866); further: nearly all actives have a fitted effect of over 35% in size
Method in brief: as §1

[11] = Quantitative High-Throughput drug screen in 47 multiple myeloma cell lines against the NCATS MIPE library collection: VP6_DJ cell viability assay (AID 1919867); further: nearly all actives have a fitted effect of over 40% in size
Method in brief: as §1

[12] = Quantitative High-Throughput drug screen in 47 multiple myeloma cell lines against the NCATS MIPE library collection: KMS26_JCRB cell viability assay (AID 1918975); further: nearly all actives have a fitted effect of over 45% in size
Method in brief: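 Viability readout: CellTiter-Glo luminescence following 5 min room-temperature incubation with reagent. Prior exposure: 48 h, 37C, humidified 5% CO2, 500 cells per well.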

[13] = Quantitative High-Throughput drug screen in 47 multiple myeloma cell lines against the NCATS MIPE library collection: MMM1_PLB cell viability assay (AID 1918976); further: nearly all actives have a fitted effect of over 35% in size
Method in brief: as §1

[14] = Quantitative High-Throughput drug screen in 47 multiple myeloma cell lines against the NCATS MIPE library collection: MOLP8_DSMZ cell viability assay (AID 1918977); further: nearly all actives have a fitted effect of over 45% in size
Method in brief: as §1

[15] = Quantitative High-Throughput drug screen in 47 multiple myeloma cell lines against the NCATS MIPE library collection: NCIH929_DSMZ cell viability assay (AID 1918978); further: nearly all actives have a fitted effect of over 35% in size
Method in brief: as §1

[16] = Quantitative High-Throughput drug screen in 47 multiple myeloma cell lines against the NCATS MIPE library collection: LP1_DSMZ cell viability assay (AID 1918982); further: nearly all actives have a fitted effect of over 35% in size
Method in brief: as §1

[17] = Quantitative High-Throughput drug screen in 47 multiple myeloma cell lines against the NCATS MIPE library collection: KMS28PE_JCRB cell viability assay (AID 1918983); further: nearly all actives have a fitted effect of over 35% in size
Method in brief: as §1

[18] = Quantitative High-Throughput drug screen in 47 multiple myeloma cell lines against the NCATS MIPE library collection: KMS34_JCRB cell viability assay (AID 1918985); further: nearly all actives have a fitted effect of over 40% in size
Method in brief: as §1

[19] = Quantitative High-Throughput drug screen in 47 multiple myeloma cell lines against the NCATS MIPE library collection: SKMM1_PLB cell viability assay (AID 1919863); details: SKMM1 myeloma viability, CellTiter-Glo ATP, 48 h; viability: stronger effect = lower value; further: nearly all actives have a fitted effect of over 35% in size
Method in brief: as §1

[20] = Quantitative High-Throughput drug screen in 47 multiple myeloma cell lines against the NCATS MIPE library collection: L363_DSMZ cell viability assay (AID 1918984); further: nearly all actives have a fitted effect of over 40% in size
Method in brief: as §1

Measured: Potency
Potency means the concentration at half of the fitted maximal effect.

O=C(O)C1(Cc2cccc(Nc3nccs3)n2)CCC(Oc2cccc(Cl)c2F)CC1 (stereo not drawn)
active: [1] 23.5 nM | [3] 332 nM | [4] 469 nM | [5] 296 nM | [6] 662 nM | [7] 332 nM | [9] 209 nM | [10] 52.6 nM | [11] 148 nM
inactive: [2] | [8]

CCCCc1nc2cc(C=CC(=O)NO)ccc2n1CCN(CC)CC
active: [12] 526 nM | [13] 418 nM | [14] 132 nM | [15] 935 nM | [2] 1660 nM | [3] 526 nM | [4] 235 nM | [16] 74.3 nM | [17] 526 nM | [18] 372 nM | [5] 935 nM | [6] 41.8 nM | [7] 148 nM | [19] 590 nM | [8] 935 nM | [9] 4690 nM | [10] 1480 nM | [11] 10.5 nM

CNC(=O)c1c(F)cccc1Nc1nc(Nc2cc3c(cc2OC)CCN3C(=O)CN(C)C)nc2[nH]ccc12
inactive: [20]
active: [12] 264 nM | [13] 46.9 nM | [14] 7430 nM | [15] 83.3 nM | [2] 372 nM | [4] 93.5 nM | [16] 16600 nM | [17] 132 nM | [18] 8330 nM | [5] 105 nM | [7] 7430 nM | [19] 10500 nM | [9] 2350 nM | [10] 2350 nM | [11] 105 nM

COc1cc(Nc2ncc(F)c(Nc3ccc4c(n3)N(COP(=O)(O)O)C(=O)C(C)(C)O4)n2)cc(OC)c1OC
active: [1] 743 nM | [15] 3720 nM | [3] 20900 nM | [20] 2350 nM | [5] 1870 nM | [6] 26400 nM | [7] 1870 nM | [9] 1480 nM | [10] 662 nM | [11] 1480 nM

COc1cc2nccc(Oc3ccc(NC(=O)C4(C(=O)Nc5ccc(F)cc5)CC4)cc3)c2cc1OC
active: [12] 23500 nM | [13] 2350 nM | [14] 14800 nM | [15] 16600 nM | [2] 26400 nM | [3] 590 nM | [4] 1870 nM | [16] 20900 nM | [18] 14800 nM | [5] 18700 nM | [6] 18700 nM | [7] 23500 nM | [19] 16600 nM | [8] 20900 nM | [9] 743 nM | [11] 3720 nM

c1nc2nc(Nc3ccc(N4CCOCC4)cc3)nc(NC3CCCCC3)c2[nH]1
active: [12] 16600 nM | [13] 10500 nM | [14] 8330 nM | [15] 3720 nM | [2] 16600 nM | [3] 5900 nM | [4] 14800 nM | [17] 16600 nM | [20] 5260 nM | [18] 5260 nM | [5] 3320 nM | [6] 18700 nM | [7] 4690 nM | [8] 16600 nM | [9] 2090 nM | [10] 1480 nM | [11] 3320 nM

CCc1c2c(nc3ccc(O)cc13)-c1cc3c(c(=O)n1C2)COC(=O)[C@]3(O)CC
active: [12] 2350 nM | [13] 833 nM | [14] 166 nM | [15] 46.9 nM | [2] 590 nM | [3] 11.8 nM | [4] 11.8 nM | [16] 662 nM | [17] 166 nM | [20] 590 nM | [18] 264 nM | [5] 1 nM | [6] 1180 nM | [7] 935 nM | [19] 469 nM | [8] 743 nM | [11] 662 nM

COC(=O)Nc1ccc(-c2nc(N3CCOCC3)c3cnn(C4CCN(Cc5cccnc5)CC4)c3n2)cc1
active: [12] 2960 nM | [13] 83.3 nM | [14] 59 nM | [15] 74.3 nM | [2] 4690 nM | [3] 118 nM | [4] 1480 nM | [5] 23500 nM | [7] 83.3 nM | [19] 2090 nM | [8] 18700 nM | [9] 11.8 nM | [10] 23.5 nM | [11] 46.9 nM
inactive: [20]

COc1cccc2c(NCc3ccccc3)nc(-n3c(N)nc4ccccc43)nc12
active: [12] 4690 nM | [13] 5900 nM | [14] 3320 nM | [15] 3320 nM | [2] 7430 nM | [3] 5260 nM | [4] 5900 nM | [16] 9350 nM | [17] 8330 nM | [20] 1320 nM | [5] 2960 nM | [6] 7430 nM | [7] 5260 nM | [19] 7430 nM | [8] 5900 nM | [9] 2090 nM | [10] 2350 nM | [11] 4180 nM
